The whole screen tested about 16,000 compounds, of which about 5,700 (36%) were called active. About 24% were inconclusive and are not listed. Calls follow the shape of the dose curve; as a rule, active = well fitted curve in the direction sought with a large enough effect; inconclusive = small, poorly fitted or top-dose-only effect, or effect the other way; inactive = no such curve, though single readings can be large or run the other way. Some of the results follow.
Molecular target: Cytochrome P450 1A2 (Homo sapiens) (UniProt P05177)
Assay: Cytochrome panel assay with activity outcomes
Conditions: recombinant CYP, pro-luciferin dealkylation, luminescence, p450-cyp1a2; series mostly up to 57.1 µM; activity, negative = inhibition: at the top concentration
% is scaled to controls: 0 for no effect and ±100 for the full control effect.

Cytochrome P450 1A2 (Homo sapiens), sequence (P05177 whole entry, looked up): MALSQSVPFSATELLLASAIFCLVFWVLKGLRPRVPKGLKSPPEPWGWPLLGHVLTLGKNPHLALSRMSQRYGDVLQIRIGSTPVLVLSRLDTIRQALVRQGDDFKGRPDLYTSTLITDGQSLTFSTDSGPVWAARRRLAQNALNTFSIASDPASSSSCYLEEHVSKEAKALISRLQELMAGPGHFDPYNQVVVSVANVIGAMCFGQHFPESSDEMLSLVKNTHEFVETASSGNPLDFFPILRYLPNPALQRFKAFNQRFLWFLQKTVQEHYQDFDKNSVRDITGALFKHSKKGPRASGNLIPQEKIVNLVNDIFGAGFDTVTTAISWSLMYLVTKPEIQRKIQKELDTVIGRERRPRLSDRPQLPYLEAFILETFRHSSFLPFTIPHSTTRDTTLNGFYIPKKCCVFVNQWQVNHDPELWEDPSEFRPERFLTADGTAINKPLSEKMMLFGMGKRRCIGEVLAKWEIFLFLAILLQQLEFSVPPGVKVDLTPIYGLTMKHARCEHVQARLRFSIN

AC50, active:
CS(=O)(=O)Nc1cccc(-c2ccc3ncnc(Nc4ccc(F)cc4)c3c2)c1 0.794 µM
O=c1c2ccccc2nnn1CSc1nnc(COc2ccc(Cl)cc2)n1Cc1ccco1 3.16 µM
CN(C)C(=O)c1ccc(-c2nccc(N(C)Cc3ccco3)n2)cc1 12.6 µM
O=C(Oc1ccccc1[N+](=O)[O-])c1cccnc1 20 µM
COCCn1c(=O)c(-c2cccc(C#N)c2)nc2cnc(Oc3ccccc3)nc21 15.8 µM
Cc1ccc(C(=O)Nc2cc(Cl)ccc2OC(=O)c2ccc(C)cc2)cc1 10 µM
CN1CCN(c2cc(-c3ccccc3C(F)(F)F)ncn2)CC1 12.6 µM
COc1cccc(-c2nccc(NCc3ccccc3OC)n2)c1 1.26 µM
CC(C)C[C@@H](N)C(=O)Nc1ccc2ccccc2c1 1.58 µM
CSc1ccc(CNc2ccccc2)cc1 25.1 µM
COCCn1c(=O)cnc2cnc(Oc3cccc(Cl)c3)nc21 3.16 µM
COC(=O)c1cnn(C(=O)c2ccccc2Br)c1N 8.91 µM
COc1ccccc1NC(=O)CC1COc2ccccc2O1 (stereo not drawn) 7.08 µM
COC(=O)c1c(C)[nH]c(C)c1C(=O)c1ccccc1Cc1ccccc1 0.251 µM
Cc1ccn2c(NC(=O)c3ccccc3)c(-c3cccs3)nc2c1 22.4 µM
COc1cccc(-c2cc(NCc3ccccc3OC)ncn2)c1 1.26 µM
CCN(Cc1ccncc1)C(=O)[C@@H](CO)c1ccccc1 15.8 µM
O=C(Cc1ccccc1I)Nc1ccccc1 12.6 µM
Cc1nc2c(n1C1CCCCC1)C(=O)c1ccccc1C2=O 6.31 µM
CCn1c(SCc2cccc(C)c2)nnc1-c1ccc(C)cc1 17.8 µM
Cc1ccc(-n2c(CCC(=O)O)ccc2-c2cccs2)cc1C 14.1 µM
CS(=O)(=O)Nc1cccc(-c2cncnc2NCc2cccs2)c1 15.8 µM
O=C(Nc1cc(Sc2ccccn2)cc([N+](=O)[O-])c1)c1ccc(Cl)cc1 2.51 µM
Cc1[nH]c(=O)c(C(=O)/C=C/c2ccccc2F)c2c1CCCC2 11.2 µM
COc1ccc2[nH]cc(CCNc3cc(-c4ccc(C(=O)N(C)C)cc4)ncn3)c2c1 20 µM
Cc1noc(C)c1-c1ccc2ncnc(N(C)Cc3ccco3)c2c1 2.51 µM
COc1cc(/C=C(\C#N)c2nc3c(s2)CC(C)CC3)ccc1O (stereo not drawn) 1.12 µM
CN(C)Cc1ccccc1-c1ccc2ncnc(NCc3ccccc3)c2c1 15.8 µM
CC1=C(CC(=O)O)c2cc(F)ccc2/C1=C\c1ccc(S(C)(=O)=O)cc1 12.6 µM
CS(=O)(=O)Nc1cccc(-c2cncnc2NCc2cccnc2)c1 15.8 µM
Cc1nc2cncnc2n(C2CC2)c1=O 15.8 µM
COc1cccc(/C=N/Nc2nc(N3CCCC3)nc(N3CCCC3)n2)c1O 2.51 µM
O=S(=O)(CC(O)COc1ccccc1Cl)c1ccccc1 (stereo not drawn) 22.4 µM
COc1ccc2[nH]c3c(c2c1)CN(C)CC3 12.6 µM
COc1ccccc1NC(=S)NCCc1ccccc1 12.6 µM
COCCn1c(=O)c(-c2cc(F)cc(F)c2)nc2cncnc21 2 µM
CSc1ccc(NC(=O)NCCCN2CCN(c3ccccc3F)CC2)cc1 2.51 µM
C#CCOC(=O)NC(/C=C/CCCC)c1ccccc1 (stereo not drawn) 15.8 µM
CCCCC(=O)Nc1ccc(C)c(O)c1 3.55 µM
O=C(N/N=C1\CCCc2ccccc21)c1ccc([N+](=O)[O-])cc1Cl 15.8 µM
Cn1c(C(=O)N2COCC2(C)C)cc2c(=O)n3ccccc3nc21 6.31 µM
NC(=NCc1ccc(Cl)c(Cl)c1)NC(=O)c1nc(Cl)c(N)nc1N 10 µM

activity, negative = inhibition, inactive:
Cc1ccc(C(C(=O)NC2CCCCC2)N(CC2CCCO2)C(=O)CNC(=O)c2cccs2)cc1 (stereo not drawn) -13%
O=C(NCC(=O)N(c1ccccc1)C(C(=O)NC1CCCC1)c1cccnc1)c1cccs1 (stereo not drawn) -1.5%
O=C(CC1(O)CCCCC1)OC1CCCC1 -12.2% [at 11.4 µM]
C/C=C\C(=O)N(CC)c1ccccc1C -3.65% [at 25.6 µM]
CC1(C)OC(=O)NC1=O -5.07% [at 25.6 µM]
Cc1noc(C)c1C(=O)N1CCC2(CC1)CCN(c1ccncc1)CC2 -11%
CC(C)(C)C(=O)NC(c1ccc(Cl)cc1)[C@]1(C)C[C@H]1C1CCCCC1 (stereo partly drawn) -8.49%
CC1(C)[C@@H]2CC[C@]1(CC(=O)O)[C@H](Cl)C2 -14.2% [at 11.4 µM]
CC(NC(=O)c1cccc(F)c1)C(c1cccs1)N1CCN(C)CC1 (stereo not drawn) -4.46%
COc1ccc(OC)c(Nc2nc(-c3cccc([N+](=O)[O-])c3)nc3ccccc23)c1 -29.1%
CCOC(=O)CN(C(=O)CCC(=O)Nc1cc(C)on1)C(C(=O)NC1CCCC1)c1cccnc1 (stereo not drawn) -2.53%
O=C(CCNS(=O)(=O)c1ccc2c(c1)CCC(=O)N2)NCc1ccc2c(c1)OCO2 -13.9%
O=C1C2C3C=CC(C2C(=O)N1CN1CCOCC1)C1C2C(=O)N(CN4CCOCC4)C(=O)C2C31 (stereo not drawn) -7.11% [at 11.4 µM]
Cc1ccc(NC(=O)CSCC(=O)Nc2ccc(N3CCOCC3)c(Cl)c2)cc1 -17.7%
CCCCCn1c(CN2CCCCC2C)nc2c1c(=O)n(C)c(=O)n2C (stereo not drawn) -17%
COc1ccccc1CNC(=O)C1CC(=O)N(C2CCCC2)C1 (stereo not drawn) -19.2%
COc1ccc(Cc2ccccc2C(=O)O)c2ccccc12 2.81% [at 2.29 µM]
COc1ccc(S(=O)(=O)N2CC3C4C=CC(C4)C3C2)cc1 (stereo not drawn) -14%
O=S(=O)(c1ccccc1)N1CCC2(CC1)CN(Cc1nccs1)C2 6.2%
O=C(O)[C@H](Cc1ccc(O)c([N+](=O)[O-])c1)N1C(=O)c2ccccc2C1=O -17.9% [at 2.29 µM]
O=C(Oc1ccccc1)N1CCC2(CCCN(c3ccc(-c4ccccc4)cc3)C2)CC1 10.2%
C[Si](C)(c1ccc(C(=O)O)cc1)c1ccc(C(=O)O)cc1 -13% [at 11.4 µM]
Cc1c(Cl)cccc1NC(=O)CN1CCC(C(O)(c2ccccc2)c2ccccc2)CC1 -25.7%
Cc1cccc[n+]1CC(=O)Nc1ccc([N+](=O)[O-])cc1Cl -0.914%
COC(=O)[C@@H]1CC[C@H](C)[C@@H](c2ccc(C)cc2)N1C(=O)c1ccc(/C=N\OC[C@@H](C)[C@H](OCc2ccccc2)C(C)C)cc1 -8.55% [at 11.4 µM]
OC(CCN1CCCCC1)(c1ccccc1)c1ccccc1 -0.0902% [at 25.6 µM]
COC(=O)C/C=C\[C@@H](C)[C@@H](/C=N\OC[C@@H](O)[C@H]1O[C@H]2OC(C)(C)O[C@H]2[C@@H]1O)OC -15.6% [at 11.4 µM]
S=C(NCc1ccco1)N1CCN(Cc2ccco2)CC1 -25.8%
CCS(=O)(=O)N1CCCC(C(=O)NCCCOC(C)C)C1 (stereo not drawn) -11.6%
Cc1ccc([N+](=O)[O-])cc1N=C(c1cccc([N+](=O)[O-])c1)N1CCOCC1 1.83%
CO[C@H]1COC(=O)C/C=C\[C@@H](C)[C@H](OC)COC(=O)[C@H]2CCCN2C(=O)C/C=C\[C@@H]1C 3.92% [at 11.4 µM]
CCN(CC)CCCNC(=O)CC1Sc2ccccc2NC1=O (stereo not drawn) -13.3%
COc1cccc(-c2cncnc2NC2CCNCC2)c1 -19.7%
O=C(O)CNc1ccc(C(=O)O)cc1 -15.1% [at 11.4 µM]
Cc1ccc(C)n1C(Cc1ccccc1)C(=O)O (stereo not drawn) 6.11% [at 11.4 µM]
CC1(C)S[C@@H]2[C@H](NC(=O)[C@@H](NC(=O)N3CCNC3=O)c3ccccc3)C(=O)N2[C@H]1C(=O)O 1.79% [at 25.6 µM]
CCOC(=O)CCN1C(=O)[C@H]2[C@H]3[C@H](O)[C@H](O)C/C(=N/OC/C=C(\C)CCC=C(C)C)[C@H]3CC[C@@H]2C1=O 1.64% [at 11.4 µM]
O=C(O)c1ccc(S(=O)(=O)N=Nc2c(O)[nH]c3ccccc23)cc1 -11.7% [at 11.4 µM]
Nc1ccc(S(=O)(=O)c2ccc(NC(=O)c3cccnc3)cc2)cc1 -21.1% [at 2.29 µM]
O=S(=O)(O)c1ccc2cc(N=Nc3cc(S(=O)(=O)O)c4cccnc4c3O)ccc2c1 -18.8% [at 2.29 µM]
CN(C)CCNc1ccccn1 -5.87% [at 11.4 µM]
O=C(O)c1cc2c(o1)CCC/C2=N\O -4.91%
CC[C@H]1C2=C3C(CC[C@H]4C(OCc5ccc(F)cc5C(F)(F)F)OC[C@](C)([C@@H]34)N(C(=O)OC(C)(C)C)C2)C(COC)C1COC (stereo partly drawn) -11.5%
Cc1ccc(-n2c(SCC(=O)NCc3ccco3)nc3sc4c(c3c2=O)CC(C)(C)SC4)cc1 -16.6%
CCCC(=O)Nc1nnc(CCN2CCCCC2)s1 -3.37%
c1ccc([P+](CC[P+](c2ccccc2)(c2ccccc2)c2ccccc2)(c2ccccc2)c2ccccc2)cc1 -7.8% [at 11.4 µM]
CCN1CCCCC(=N/O)/C(=N/O)CCCC1 -9.97% [at 11.4 µM]
O=C(c1cnccn1)N1CCC2(CC1)CCN(c1ccccn1)CC2 -13.1%
C=CCn1c(Cc2ccc(OC)cc2)nnc1SCC(=O)c1cccc([N+](=O)[O-])c1 -28.6%
CC(=O)c1cn(CC(=O)Nc2c(C)cccc2C)c2ccccc12 -15.1%
C/C(CCN1CCCCc2nc(C)c(C)cc21)=N\OC[C@@H](O)COCc1ccco1 -9.9% [at 11.4 µM]

— PubChem BioAssay AID1851 (National Center for Advancing Translational Sciences (NCATS), 2009)
